Sampled rows, rich in hits. Any-hit rate of the full collection: about 20%.
HCMV antiviral: blocks human cytomegalovirus replication. AID 1259415. activity change, negative = inhibition, % at 57.5 µM. 410,000 tested, 4.5% active. HFF cells, HCMV-luciferase reporter, 72 h; active compounds read low; in the data active means activity change below about -60%; inconclusive means no clear call, values can overlap the other calls; inactive means above about -39%; further: on the % scale 0 is the no-effect control and ±100 the full control effect
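Human foreskin fibroblasts infected with luciferase-reporter HCMV at MOI 1 PFU/cell, compounds at two doses. Luciferase measured 72 h post infection; normalized to buffer-only basal and Salinomycin (10uM) controls.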
Shiga toxin inh: blocks Shiga toxin action in Vero cells. Vero cells, Shiga toxin protein synthesis inhibition reporter. inhibition, % at 38.7 µM. 290,000 tested, 9.2% active. AID 2315; in the data active means inhibition mostly above about 28%, no sharp cut-off; inactive means mostly below about 43%; further: 0% is about no effect
Pf growth 96h: P. falciparum growth inhibition at 96 hour, primary screen for plastid delayed-death inhibitors; AID 504834; 320,000 tested, 6.9% active; Potency, µM (top dose mostly 28.7 µM), for inactives: top-dose activity change, negative = inhibition, actives largely listed as inhibitors; P. falciparum luciferase reporter growth, 96 h; further: potency means the concentration at half of the fitted maximal effect; on the % scale 0 is the no-effect control and ±100 the full control effect
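Infected RBCs, 2% Hct / 0.05% parasitemia final; luciferase-reporter P. falciparum; cpd 96 h, 37 C, 5% CO2; luciferase detection reagent; luminescence.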
CHX counter: affects cycloheximide protein synthesis inhibition readout, counter-screen | cell reporter, cycloheximide protein synthesis inhibition counterscreen | max response, % | 300,000 tested, 12% active; in the data active means max response mostly above about 13%, no sharp cut-off; inactive means mostly below about 14%; further: read at 38.3 µM for the half of the compounds with a filed dose; 0% is about no effect
Pf growth 48h: P. falciparum growth inhibition at 48 hours (one generation) | P. falciparum luciferase growth in erythrocytes, 48 h | Potency, µM (titrated, usually from 28.7 µM), inactives show at the top dose activity change, negative = inhibition, actives largely listed as inhibitors | 310,000 tested, 5.9% active | AID 504832; further: potency means the concentration at half of the fitted maximal effect; on the % scale 0 is the no-effect control and ±100 the full control effect
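Read-out is firefly luciferase luminescence from an integrated reporter in P. falciparum, so falling signal marks reduced parasite growth. Infected erythrocytes were at 2% hematocrit and 0.1% parasitemia (final) in Albumax-supplemented RPMI 1640.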
The depositor's hits bear a star; ? = inconclusive; · = not tested or not shown; + = active, no number; ! = a repeat was not active; [ ] = another dose, or the depositor's remark. Unless noted, the call rests on the fitted dose curve; in most records, active means well fitted inhibition curve with a large enough effect; inconclusive means small, poorly fitted or top-dose-only effect, or another doubt; inactive means no such curve, though single readings can be large or run the other way.

SMILES | HCMV antiviral | Shiga toxin inh | Pf growth 96h | CHX counter | Pf growth 48h
CCc1ccc(CNC(=O)c2cc3c(s2)-c2ccccc2OC3)cc1 | -16.7 | · | · | · | ·
COc1ccc(OC)c(-c2csc(NC(=O)c3ccc4c(c3)OCO4)n2)c1 | 29.2 | 62.8* | 0.0% | 18.4* | 62.8%
COc1cccc(/C=N/n2nnc3c(cnn3-c3ccccc3)c2=O)c1 | -9.3 | -9.2 | 30.4% | 2.2 | ?
Cc1ccc(-c2cc(C(=O)N3CCCC3)no2)cc1 | -36.3 | + | 9.8% | 28.2 | 45.1%
Nn1c(COc2ccc(Cl)cc2)nc2ccccc2c1=O | 26.3 | + | -17.2% | 24.3* | 71.9%
COc1ccc(C=CC(=O)c2ccc(OCc3ccccc3)c(OC)c2)cc1OC | -87.4* | · | · | · | ·
CC(Oc1ccc(F)cc1)C(=O)Nc1cc(S(=O)(=O)N2CCCCC2)ccc1N1CCOCC1 (configuration not stated) | -26.8 | · | 9.28µM* | · | 8.28µM*
CC[C@H](C)[C@H](NC(=O)[C@@H](NC(=O)[C@@H](NC(=O)[C@H](CCC(=O)O)NC(=O)[C@H](CCC(=O)O)NC(=O)[C@H](CCC(=O)O)NC(=O)[C@H](C)NC(=O)[C@@H](N)CC(C)C)C(C)C)C(C)C)C(=O)N[C@@H](CCCNC(=N)N)C(=O)N[C@@H](CO)C(=O)N[C@@H](C)C(=O)N[C@@H](CC(N)=O)C(=O)N[C@@H](Cc1ccccc1)C(=O)N[C@H](C(=O)N[C@@H](CC(=O)O)C(=O)N[C@@H](CC(N)=O)C(=O)O)[C@@H](C)O | · | -2.0 | · | -1.6 | ·
O=C(Nc1nc2ccccc2s1)C1CC(=O)N(c2ccc(F)cc2)C1 (configuration not stated) | -17.9 | -15.3 | 3.6% | -1.1 | 4.6%
Cc1c(Cl)cccc1NC(=O)CSc1ncc2c(n1)-c1ccccc1N(C)S2(=O)=O | -31.3 | · | · | · | ·
CC(C)c1ccc(OCCCN2CCCC2)cc1 | 5.2 | -1.8 | -5.1% | -1.7 | -20.1%[0.00184 µM]
COCCN(CCOC)c1nc(-c2ccccc2)nc2ccccc12 | -36.1 | 14.0 | ? | 0.5 | 13.1µM*
COc1ccc(C2/C=C\CN(C(=O)C3CC3)C(C)C(=O)N2Cc2ccc(F)cc2)cc1 (configuration not stated) | · | -5.2 | · | 6.0 | ·
O=C(Nc1ccccc1Cl)c1cccs1 | 61.5 | 103.5* | ? | 27.4* | 63.6%
Cc1ccnc(SCCn2c(N3CCN(c4ccccc4)CC3)nc3c2c(=O)[nH]c(=O)n3C)n1 | 2.6 | 6.7 | 4.65µM* | -2.8 | ·
Cc1ccc(NS(=O)(=O)c2ccc(-c3ccc(=O)[nH]n3)o2)cc1Cl | -18.9 | 1.7 | 9.28µM* | 1.7 | 2.8%
CCN(CC)c1ccc(NC(=O)c2ccc3c(c2)OCO3)c(C)c1 | -18.6 | 13.3 | 130.8% | 16.9* | 4.5%
O=S(=O)(c1cc(Cl)cc(Cl)c1)N1CCC2CC1c1cc(Cl)ccc12 (configuration not stated) | -9.8 | · | · | · | ·
Nc1c(C(=O)c2ccccc2)sc(Nc2ccc(Cl)c(Cl)c2)c1C(=O)Nc1ccccc1 | -107.0* | · | · | · | ·
COc1ccc(CSc2nc(C)cc(=O)[nH]2)cc1 | 19.9 | 23.3 | 4.65µM* | 9.7 | 0.0%
CCOC(=O)c1ccc(N=Nc2c(C)c(C#N)c(O)[nH]c2=O)cc1 | -18.8 | 83.3* | 17.8% | 45.6* | ?
CC(C)[C@H](Nc1ccc(S(=O)(=O)N2CCOCC2)cc1[N+](=O)[O-])C(=O)OCC(=O)N(C(C)C)C(C)C | 15.3 | 3.4 | 5.22µM* | -2.3 | ?
Cc1ccc(NC(=O)CN(C)C(=O)COc2ncnc3ccc(Br)cc23)cc1 | 0.0 | · | -8.6% | · | -19.6%
O=C1NC(=Nc2cccc([N+](=O)[O-])c2)SC1(CO)CO | -64.5* | -6.9 | 10.1% | -0.3 | 35.0%
COc1cnc(-c2ccccn2)nc1Sc1ccc(C)cc1 | -81.1* | 6.8 | ? | 5.3 | 11.7µM*
SMILES | HCMV antiviral | Shiga toxin inh | Pf growth 96h | CHX counter | Pf growth 48h
Cc1cc(C(=O)OCC(=O)N2CC(C)OC(C)C2)ccc1[N+](=O)[O-] (configuration not stated) | -19.2 | 16.0 | -19.2% | -1.6 | 29.0%
COc1cc(NC(=O)c2noc3c2CCC3)c(OC)cc1Cl | 77.6 | 1.5 | 462.5% | 3.1 | 2.62µM*
COc1cccc(C=Nc2ccccc2C#N)c1O | 8.4 | -1.7 | -5.9% | -2.2 | -10.1%
COc1ccc(-c2ccc(C(=O)Nc3ccc(Cl)cc3)c3occc23)c(C)c1 | 17.2 | · | · | · | ·
C/C(=N/NC(=O)c1ccc(C(C)(C)C)cc1)c1cccnc1 | 5.8 | · | · | · | ·
CCN(CC)c1ccc(NC(=O)c2cc(OC)cc(OC)c2)c(C)c1 | -85.2* | -9.9 | 0.6% | -2.0 | ?
CSc1cccc(NC(=O)Nc2ccccc2OCc2cc(=O)n3cc(C)ccc3n2)c1 | -8.0 | · | · | · | ·
O=C(N/C(=C/c1ccco1)C(=O)N1CCCCC1)c1cccs1 | -5.5 | -4.9 | -13.1% | -0.8 | -0.8%
CC(C)(C)OC(=O)N1CCC2(CC1)Oc1ccc(F)cc1C(=O)C21CC(c2cccnc2)=NO1 (configuration not stated) | 37.8 | -3.3 | ? | -3.9 | 10.4µM*
CC(=O)N1CCCc2cc(S(=O)(=O)N3CCCC(C(=O)NC(C)C)C3)ccc21 (configuration not stated) | -6.1 | · | · | · | ·
COC(=O)C1=C(C)N(Cc2ccc(C(F)(F)F)cc2)C(=NCc2ccccc2)NC1c1cccc(F)c1 (configuration not stated) | -99.3* | · | · | · | ·
Cc1nnc(SCC(=O)Nc2nccs2)s1 | -4.1 | 1.3 | -28.5% | -1.9 | 18.9%
CCOC(=O)C1=C(C)C2C3C(=O)N(c4cc(C)ccc4C)C(=O)C3C1(C)C1C(=O)N(c3cc(C)ccc3C)C(=O)C21 (configuration not stated) | -30.7 | -10.9 | ? | 0.9 | 13.1µM*
COc1ccc(NC(=O)c2cc(-c3ccco3)on2)cc1 | 6.4 | 89.2* | ? | 60.7* | 443.2%
Cc1cc(C(=O)COc2ccc([N+](=O)[O-])cc2)c(C)n1C1CC1 | ? | 36.1* | ? | 15.7* | -29.6%
COCCCNC(=O)c1cnn(-c2ccc(F)cc2F)c1C1CCNCC1 | -4.2 | · | · | · | ·
COc1cccc(CN2CCNC(=O)C2CC(=O)NCCc2ccccn2)c1 (configuration not stated) | -15.7 | 24.1 | ? | 6.5 | 31.1%
CC(C)CC(=O)NC(=S)Nc1ccc(S(=O)(=O)Nc2nccs2)cc1 | -70.6* | -9.6 | 17.1% | -1.5 | -5.3%
O=[N+]([O-])c1ccc(O)c(C2CCCCC2)c1 | -93.6* | · | · | · | ·
Cc1nc(N2CCCC2)ncc1C(=O)NCc1cccc(Cl)c1 | -10.3 | · | · | · | ·
CC1(C)Cc2c(C#N)c(SCCC#N)nc(N3CCOCC3)c2CS1 | 11.8 | -3.3 | 4.65µM* | -2.4 | ?
CCN(c1ccccc1)S(=O)(=O)c1ccc(NC(=O)c2cc(=O)c3cc(C)ccc3o2)cc1 | 18.6 | · | · | · | ·
O=C(CCNC(=O)c1ccco1)NCc1ccc(C(=O)O)cc1 | 18.5 | · | · | · | ·
CCOC(=O)C1(Cc2ccc(OC)cc2)CCN(S(C)(=O)=O)CC1 | 31.5 | 50.1* | 1.9% | 47.1* | 27.4%
COc1ccc(C(CNC(=O)c2cc3c(s2)CCC(C)C3)N2CCCC2)cc1 (configuration not stated) | ? | · | 4.15µM* | · | 9.28µM*
O=C(Cn1nnc2ccccc21)c1ccccc1 | 14.5 | -3.6 | 7.5% | 19.8* | 39.7%

Screens as filed in PubChem BioAssay.
